This note sets out measurements from PubChem BioAssay.

The source made the active and inactive calls.

The nature of test [1]: binders of probe aFSTL3 on microarray, primary screen, stem cell growth factor project, biochemical, small-molecule microarray, fluorescence 635/667 (AID 1064).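 Note: measures binding of the biotinylated anti-FSTL3 antibody to printed compounds.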 Particulars: higher = more signal.
Test [2] can be described thus: binders from COS7 lysate, DM2A8 probe, primary screen, torsin A project, cell lysate, small-molecule microarray, fluorescence 635/667 (AID 1065). Particulars: higher = more signal, COS7 lysate expressing mutant human TOR1A.
The nature of test [3]: binders of probe aFGF2 on microarray, primary screen, stem cell growth factor project, biochemical, small-molecule microarray, fluorescence 635/667 (AID 1067).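 Note: measures binding of biotinylated aFGF2 protein to printed compounds on slides; z-score merges feature fluorescence and signal-to-noise across triplicate slides.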 The conditions noted are these: higher = more signal.
The nature of test [4]: binders of probe aFGF10 on microarray, primary screen, stem cell growth factor project, biochemical, small-molecule microarray, fluorescence 635/667 (AID 1071).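 Note: score merges 667 nm spot intensity and signal to noise from triplicate slides.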 The conditions noted are these: higher = more signal.
Test [5] addresses Neurogenic locus notch homolog protein 2 (Homo sapiens) (UniProt Q04721). The experiment in a line: Notch2 binders on small-molecule microarrays, primary screen, biochemical, small-molecule microarray, 635 nm fluorescence, stem cell growth factors (AID 1073). The conditions noted are these: Notch2 binding, higher = more signal.
Test [6] concerns the target Pro-neuregulin-1, membrane-bound isoform (Homo sapiens) (UniProt Q02297). The experiment in a line: NRG1 binders on small-molecule microarrays, primary screen, psychiatric disease protein project, biochemical, small-molecule microarray, fluorescence 635/667 (AID 1075).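 Note: score combines 667 nm spot fluorescence with signal to noise.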 Particulars: NRG1 binding, 635 nm fluorescence, higher = more signal.
In test [7] the test system is Neuregulin-1 EGF-like domain. Put plainly: binders of neuregulin-1 EGF-like domain, primary screen, biochemical, small-molecule microarray, 635 nm fluorescence (AID 1081).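 Note: binding of the protein to compounds printed on small-molecule microarray slides.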 The conditions noted are these: small-molecule microarray binding, higher = more signal.
Test [8] is described as follows: FRG1 promoter luciferase signal modulators, primary screen, FRG1 inhibition for FSHD, cell-based, C2C12 myotubes, firefly/Renilla luciferase, luminescence (AID 1084). Particulars: higher = more signal, called active from +8 up or from −8 down.
Test [9] in a line: binders of probe aFST on microarray, primary screen, stem cell growth factor project, biochemical, small-molecule microarray, fluorescence 635/667 (AID 1086).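 Note: score merges 667 nm fluorescence with signal-to-noise of each printed compound spot.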 Particulars: higher = more signal.
Test [10] in a line: binders of probe aHhip on microarray, primary screen, stem cell growth factor project, biochemical, small-molecule microarray, fluorescence 635/667 (AID 1087).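 Note: score merges spot fluorescence at 667nm with spot signal to noise ratio.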 The conditions noted are these: higher = more signal.
The test system of test [11] is PRMT1 (protein arginine N-methyltransferase 1). Put plainly: PRMT1 binders on small-molecule microarrays, primary screen, biochemical, small-molecule microarray, 635 nm fluorescence (AID 1088).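 Note: binding of Prmt1 protein to compounds spotted on small-molecule microarray slides.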 The conditions noted are these: small-molecule microarray binding, higher = more signal.
Test [12] is described as follows: yeast growth modulation, basal conditions, primary screen, YJM789 clinical isolate, OD600, 24 h (AID 1089).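 Note: growth of clinical yeast isolate S. cerevisiae YJM 789 seeded 1000 cells per well; test concentration not given here.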 The conditions noted are these: S. cerevisiae YJM789 growth, higher = more signal, called active from +8 up or from −8 down.
A short description of test [13]: fission yeast growth modulation, primary screen, strain 972, OD600, 24 h, no modulator (AID 1090).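 Note: basal condition with compound alone and no growth modifier present; test concentration not given here.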 Particulars: S. pombe 972 growth, higher = more signal, called active from +8 up or from −8 down.
Test [14] can be described thus: S. cerevisiae growth modulation with rapamycin, primary screen, strain BY4716, OD600, 96 h (AID 1091). Note: test concentration not given here. Particulars: higher = more signal, called active from +8 up or from −8 down.
Test [15] addresses Torsin-1A-interacting protein 2 (Homo sapiens) (UniProt Q8NFQ8). Put plainly: LULL1 binders on small-molecule microarray, primary screen, cell lysate, human LULL1 lysate, 635/667 nm fluorescence (AID 1092).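 Note: probe is lysate of COS7 cells overexpressing human LULL1; score merges per-feature 667 nm fluorescence with signal-to-noise.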 Particulars: hLULL1 lysate binding, 635 nm fluorescence, higher = more signal.
Test [16] in a line: E. coli growth modulation, two-sided OD650, primary screen, E. coli filamentation project, strain DRC41, 24 h (AID 1093).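 Note: MC1000 strain lacking acrAB efflux and sulA so SOS filamentation is blocked; test concentration not given here.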 The conditions noted are these: OD650, 24 h, higher = more signal, called active from +8 up or from −8 down.
The nature of test [17]: small-molecule microarray binders of probe aLefty2, primary screen, biochemical, biotinylated probe, 635/667 nm fluorescence (AID 1094).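 Note: score merges spot fluorescence near 667 nm with spot signal-to-noise ratio.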 The conditions noted are these: higher = more signal.
The subject of test [18] is Noggin (protein binding on small-molecule microarray). The experiment in a line: Noggin binders on small-molecule microarray, primary screen, biochemical, 635/667 nm fluorescence (AID 1095).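 Note: score merges 667 nm feature fluorescence with signal to noise over triplicate slides.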 The conditions noted are these: 635 nm fluorescence, higher = more signal.
The target in test [19] is Neurogenic locus notch homolog protein 3 (Homo sapiens) (UniProt Q9UM47). The experiment in a line: NOTCH3 binders on small-molecule microarray, primary screen, biochemical, 635/667 nm fluorescence (AID 1096). Particulars: NOTCH3 binding, 635 nm fluorescence, higher = more signal.
Test [20] is described as follows: small-molecule microarray binders of probe aEGFR, primary screen, biochemical, biotinylated probe, 635/667 nm fluorescence (AID 1097).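 Note: probe is a biotinylated anti-EGFR antibody binding compounds printed on slides; score combines fluorescence near 667 nm and signal to noise of each spot.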 The conditions noted are these: higher = more signal.

Chain of Neurogenic locus notch homolog protein 3 (Homo sapiens) (Q9UM47 whole entry, looked up): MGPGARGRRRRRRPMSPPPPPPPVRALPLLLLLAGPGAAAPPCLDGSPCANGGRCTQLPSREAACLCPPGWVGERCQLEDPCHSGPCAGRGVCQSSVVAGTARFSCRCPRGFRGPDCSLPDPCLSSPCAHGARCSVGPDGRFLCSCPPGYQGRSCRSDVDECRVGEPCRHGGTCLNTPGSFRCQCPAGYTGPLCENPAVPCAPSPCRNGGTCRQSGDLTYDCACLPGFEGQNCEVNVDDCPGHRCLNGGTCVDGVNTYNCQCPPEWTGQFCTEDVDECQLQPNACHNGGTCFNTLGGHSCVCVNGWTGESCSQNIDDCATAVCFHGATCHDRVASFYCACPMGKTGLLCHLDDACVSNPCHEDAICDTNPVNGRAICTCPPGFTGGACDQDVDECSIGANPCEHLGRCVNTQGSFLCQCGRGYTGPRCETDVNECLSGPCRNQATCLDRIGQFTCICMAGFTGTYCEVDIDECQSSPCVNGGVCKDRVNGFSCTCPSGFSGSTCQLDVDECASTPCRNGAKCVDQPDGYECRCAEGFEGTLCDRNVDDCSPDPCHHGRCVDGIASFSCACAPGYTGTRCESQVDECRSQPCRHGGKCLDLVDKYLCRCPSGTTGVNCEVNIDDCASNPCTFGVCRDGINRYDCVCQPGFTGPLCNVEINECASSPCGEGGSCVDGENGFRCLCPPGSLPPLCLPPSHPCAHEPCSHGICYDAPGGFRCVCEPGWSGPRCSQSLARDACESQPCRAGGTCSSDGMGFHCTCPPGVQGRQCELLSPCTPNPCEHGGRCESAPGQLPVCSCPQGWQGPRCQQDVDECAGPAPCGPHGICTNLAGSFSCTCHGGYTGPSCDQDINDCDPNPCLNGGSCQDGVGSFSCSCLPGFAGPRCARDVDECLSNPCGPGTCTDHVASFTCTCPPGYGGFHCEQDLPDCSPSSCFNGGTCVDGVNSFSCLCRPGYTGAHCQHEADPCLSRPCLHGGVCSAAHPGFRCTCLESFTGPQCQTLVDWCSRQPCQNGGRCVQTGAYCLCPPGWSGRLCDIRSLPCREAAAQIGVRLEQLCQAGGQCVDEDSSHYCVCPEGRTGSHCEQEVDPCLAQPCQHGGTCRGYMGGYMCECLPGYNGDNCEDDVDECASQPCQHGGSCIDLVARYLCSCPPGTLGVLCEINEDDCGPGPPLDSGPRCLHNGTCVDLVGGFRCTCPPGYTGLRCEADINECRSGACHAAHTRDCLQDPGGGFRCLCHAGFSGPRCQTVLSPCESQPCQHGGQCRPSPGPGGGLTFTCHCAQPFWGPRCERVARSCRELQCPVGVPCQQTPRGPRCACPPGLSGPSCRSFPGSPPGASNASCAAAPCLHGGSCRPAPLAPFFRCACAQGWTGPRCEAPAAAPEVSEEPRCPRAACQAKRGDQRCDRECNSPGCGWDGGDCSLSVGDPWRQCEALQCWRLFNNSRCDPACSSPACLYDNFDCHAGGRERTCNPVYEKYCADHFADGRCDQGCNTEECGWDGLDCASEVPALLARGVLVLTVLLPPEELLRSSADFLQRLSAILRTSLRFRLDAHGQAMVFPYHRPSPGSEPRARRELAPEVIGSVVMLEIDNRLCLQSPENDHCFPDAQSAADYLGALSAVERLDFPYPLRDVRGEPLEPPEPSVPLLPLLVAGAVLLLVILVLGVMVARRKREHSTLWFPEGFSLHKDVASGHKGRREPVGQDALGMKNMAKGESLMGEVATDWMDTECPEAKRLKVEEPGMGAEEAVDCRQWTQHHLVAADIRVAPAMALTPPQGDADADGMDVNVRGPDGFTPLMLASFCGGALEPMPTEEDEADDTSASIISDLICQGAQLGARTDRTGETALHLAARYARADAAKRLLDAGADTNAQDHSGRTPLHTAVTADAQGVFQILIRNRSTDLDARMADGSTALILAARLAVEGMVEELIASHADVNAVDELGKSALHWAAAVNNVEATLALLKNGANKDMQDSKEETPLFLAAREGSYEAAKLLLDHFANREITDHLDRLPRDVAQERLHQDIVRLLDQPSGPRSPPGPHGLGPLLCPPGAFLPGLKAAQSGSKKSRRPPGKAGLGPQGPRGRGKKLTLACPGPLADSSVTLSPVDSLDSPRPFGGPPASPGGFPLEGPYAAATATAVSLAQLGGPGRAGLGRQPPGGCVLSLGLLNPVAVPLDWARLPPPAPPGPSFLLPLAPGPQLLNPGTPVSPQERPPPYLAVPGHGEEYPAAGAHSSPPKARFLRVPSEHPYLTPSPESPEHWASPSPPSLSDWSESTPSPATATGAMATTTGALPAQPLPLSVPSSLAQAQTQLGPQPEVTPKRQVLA
Chain of Pro-neuregulin-1, membrane-bound isoform (Homo sapiens) (Q02297 whole entry, looked up, the tested form may be a part, canonical isoform): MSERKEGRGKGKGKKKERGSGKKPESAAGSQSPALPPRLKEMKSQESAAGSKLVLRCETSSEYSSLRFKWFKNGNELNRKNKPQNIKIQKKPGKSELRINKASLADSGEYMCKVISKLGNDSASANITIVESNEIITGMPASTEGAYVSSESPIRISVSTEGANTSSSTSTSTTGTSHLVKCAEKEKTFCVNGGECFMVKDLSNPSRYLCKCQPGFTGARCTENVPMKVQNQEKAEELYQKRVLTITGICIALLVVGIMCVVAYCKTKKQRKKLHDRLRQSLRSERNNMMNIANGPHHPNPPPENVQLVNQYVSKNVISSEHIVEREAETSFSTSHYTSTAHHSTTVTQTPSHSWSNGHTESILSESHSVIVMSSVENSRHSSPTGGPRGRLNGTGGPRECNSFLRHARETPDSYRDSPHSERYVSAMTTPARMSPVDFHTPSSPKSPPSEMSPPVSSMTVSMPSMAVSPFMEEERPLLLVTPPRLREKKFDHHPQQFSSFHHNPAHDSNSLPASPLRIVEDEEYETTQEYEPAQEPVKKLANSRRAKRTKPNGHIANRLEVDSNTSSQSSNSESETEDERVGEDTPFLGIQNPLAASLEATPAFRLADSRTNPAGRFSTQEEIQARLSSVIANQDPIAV
Chain of Torsin-1A-interacting protein 2 (Homo sapiens) (Q8NFQ8 whole entry, looked up): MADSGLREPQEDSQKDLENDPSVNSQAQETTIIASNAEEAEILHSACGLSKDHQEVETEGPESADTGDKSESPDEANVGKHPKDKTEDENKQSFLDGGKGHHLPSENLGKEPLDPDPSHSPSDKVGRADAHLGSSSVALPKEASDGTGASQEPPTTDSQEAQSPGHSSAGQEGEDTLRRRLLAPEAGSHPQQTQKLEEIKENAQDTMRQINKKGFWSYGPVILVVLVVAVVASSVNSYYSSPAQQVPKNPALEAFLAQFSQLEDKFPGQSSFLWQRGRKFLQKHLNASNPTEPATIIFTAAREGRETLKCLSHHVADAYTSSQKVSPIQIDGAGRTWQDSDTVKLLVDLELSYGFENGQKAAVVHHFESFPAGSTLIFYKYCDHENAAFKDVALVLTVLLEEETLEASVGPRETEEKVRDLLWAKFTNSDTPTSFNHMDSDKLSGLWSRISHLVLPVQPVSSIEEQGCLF

Turning to `CC(C)NC(=O)[C@@H]1c2ccccc2C(=O)N(C2CCCCC2)[C@H]1c1ccc(CO)cc1`, the composite z-score in test [1] turned out to be 0.0605; in test [2], 0.562; in [3], 0.0703; in test [4], 0.74; in test [5], 0.851; in test [6] it was 1.15. For the same compound, the composite z-score is 1 in test [7]; 0.333 in [9]; -0.216 in test [10]; 0.4 in test [11]; 1.48 in test [15]; 0.25 in [17]. The composite z-score in test [18] is -0.123; in test [19] it was 0.108; in test [20], 0.262. Besides, the z-score in [8] was 0.492 (inactive); in test [12] it was -0.455 (inactive); in [13], 0.0765 (inactive); in [14] it was 0.13 (inactive); in test [16], 0.0495 (inactive).

Take `COCCOC(=O)N1C(=O)[C@@]2(c3cc(C#Cc4ccc(OC)cc4)ccc31)[C@H](C(N)=O)[C@H]1C(=O)O[C@H](c3ccccc3)[C@H](c3ccccc3)N1[C@@H]2c1ccc(O)cc1`: the composite z-score in test [1] is -0.39; in test [2], -0.343; in test [3], -0.167; in [4], -0.206; in [5] it was -1.64; in test [6] it was -0.55. The composite z-score in [7] is -0.297; in test [9] it was -1.05; in test [10] it was -0.376; in test [11], -1.57; in test [15], -0.839; in test [17], -0.264. For the same compound, the composite z-score was -2.13 in test [18], -1.35 in test [19] and -0.627 in [20]. For the same compound, the z-score is 0.961 (inactive) in [8]; -0.613 (inactive) in test [12]; -0.0532 (inactive) in test [13]; 0.333 (inactive) in [14]; 1.84 (inactive) in test [16].

With `COCCCNC(=O)[C@@]1(C)c2ccccc2C(=O)N(Cc2ccccc2)[C@H]1c1ccc(CO)cc1`, the composite z-score in [1] was 0.235; in test [2], 0.0748; in [3] it was -0.173; in test [4] it was -0.979; in [5], -1.19; in test [6], 1.88. In addition, the composite z-score in test [7] is 1.5; in [9] it was -0.353; in [10], -0.147; in test [11], 1.46; in test [15], 3.43; in [17], -0.11. The composite z-score is -0.694 in test [18], 0.0118 in [19] and -0.168 in test [20]. Besides, the z-score was -1.24 (inactive) in test [8]; -0.21 (inactive) in test [12]; -1.31 (inactive) in test [13]; -0.0048 (inactive) in test [14]; -0.336 (inactive) in test [16].

In the case of `CC(C)NC(=O)[C@@]1(c2ccc([N+](=O)[O-])cc2)CC(=O)N(C(C)C)[C@@H]1c1ccc(CO)cc1`, the composite z-score in [1] was 1.12; in test [2], -0.0946; in test [3], -0.134; in test [4] it was -0.218; in test [5] it was -0.999; in test [6], -0.524. Also, the composite z-score in test [7] is 0.697; in test [9], -1.08; in test [10], -0.256; in test [11], 0.859; in test [15] it was 2.61; in test [17] it was 0.0945. The results for the composite z-score in test [18], in test [19] and in [20] were -1.14, -0.323 and -0.253, respectively. Besides, the z-score is -0.31 (inactive) in test [8]; -2.06 (inactive) in test [12]; -0.476 (inactive) in test [13]; -0.692 (inactive) in test [14]; 1.26 (inactive) in test [16].

Take `COC(=O)[C@@]1(Cc2ccc(OC)cc2)[C@H]2c3cc(C(=O)N(C)C)n(CCSCCO)c3C[C@H]2CN1C(=O)c1ccccc1`: the composite z-score is 0.172 in test [1]; -0.233 in test [2]; 0.164 in [3]; 0.979 in [4]; 1.61 in [5]; 1.47 in test [6]. Further, the composite z-score in test [7] is 1.22; in test [9] it was 0.547; in test [10] it was -0.04; in test [11], 0.359; in [15] it was 3.53; in test [17] it was 0.162. For the same compound, the composite z-score in test [18] is 0.281; in test [19], 1.13; in test [20] it was 0.31. Further, the z-score in test [8] was -1.35 (inactive); in [12] it was -0.526 (inactive); in [13] it was 0.271 (inactive); in [14] it was -0.251 (inactive); in test [16] it was -0.209 (inactive).
